Experimental data: the supplement of paper PMC12645437, “Orthogonal IMiD-Degron Pairs Induce Selective Protein Degradation in Cells” (ACS Chemical Biology, 2025)
The full ranking holds about 8,300 sequences; the median of “log2 fold change of degron read counts, EGFP-low vs EGFP+ sorted cells (limma voom), compound-induced degradation” is about -1.1, and the highest 2% start at about 3.2. This excerpt belongs to a sample that is enriched for the highest values.

Target: T1, CRBN, Q96SW2
T1 chain: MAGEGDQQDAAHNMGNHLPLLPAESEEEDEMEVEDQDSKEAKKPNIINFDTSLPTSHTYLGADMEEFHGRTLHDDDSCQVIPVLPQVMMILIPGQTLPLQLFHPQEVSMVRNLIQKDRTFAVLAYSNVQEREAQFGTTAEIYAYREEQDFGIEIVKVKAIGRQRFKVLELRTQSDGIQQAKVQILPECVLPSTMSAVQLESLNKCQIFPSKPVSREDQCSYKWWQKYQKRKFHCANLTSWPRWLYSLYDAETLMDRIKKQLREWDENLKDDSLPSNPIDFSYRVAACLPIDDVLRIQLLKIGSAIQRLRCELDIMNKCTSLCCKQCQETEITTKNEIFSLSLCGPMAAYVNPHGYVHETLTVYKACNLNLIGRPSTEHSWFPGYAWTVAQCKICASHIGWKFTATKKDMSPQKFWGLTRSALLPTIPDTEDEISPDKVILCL
Assay: log2 fold change of degron read counts, EGFP-low vs EGFP+ sorted cells (limma voom), compound-induced degradation; higher = more compound-induced degradation of the degron-EGFP fusion; degrons are variants of IKZF1/3 zinc finger 2; compound dose not given here
Details: Jurkat, 18 h

[1] = compound: compound 19 (5-tert-butyl-thalidomide)
[2] = compound: compound 22 (5-morpholino-thalidomide)
[3] = compound: compound 33 (diphenyl IMiD analogue)
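Note: pooled lentiviral library of zinc finger degron-EGFP fusions in mCherry-positive Jurkat cells, FACS-sorted after compound exposure, with degron abundance counted by next-generation sequencing.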

| Sequence | log2 fold change of degron read counts [1] | log2 fold change of degron read counts [2] | log2 fold change of degron read counts [3] | log2 fold change of degron read counts (compound: thalidomide) |
| --- | --- | --- | --- | --- |
| FFCPICGRAFTQKGNLLRHIKL [46F_47F_49P_50I_52G_53R_54A_55F_67L_, Q9UKT9] | -0.764 | -1.23 | -0.0789 | -1.31 |
| FICPVCGAYFTQKGNLLRHIKL [46F_47I_49P_50V_52G_53A_54Y_55F_67L_, Q9UKT9] | -0.575 | 1.65 | 1.98 | 1.66 |
| FHCEVCGAWFTQKGNLLRHIKL [46F_47H_49E_50V_52G_53A_54W_55F_67L_, Q9UKT9] | -1.47 | -1.81 | -0.825 | -1.89 |
| LDCEICGFICTQKGNLLRHIKL [46L_47D_49E_50I_52G_53F_54I_55C_67L_, Q9UKT9] | -0.803 | -0.92 | -0.72 | -0.457 |
| LRCPICGFDCTQKGNLLRHIKL [46L_47R_49P_50I_52G_53F_54D_55C_67L_, Q9UKT9] | -1.49 | -1.07 | 0.189 | 0.67 |
| LRCNQCGFACTQKGNLLRHIKL [46L_47R_49N_50Q_52G_53F_54A_55C_67L_, Q9UKT9] | -1.46 | -1.7 | -0.712 | -0.94 |
| FWCDQCGAQFTQKGNLLRHIKL [46F_47W_49D_50Q_52G_53A_54Q_55F_67L_, Q9UKT9] | 0.249 | 2.32 | -0.8 | -1.65 |
| FCCEICGHVFTQKGNLLRHIKL [46F_47C_49E_50I_52G_53H_54V_55F_67L_, Q9UKT9] | -2.85 | -3.23 | -2.09 | -2.16 |
| FTCPICGAAFTQKGNLLRHIKL [46F_47T_49P_50I_52G_53A_54A_55F_67L_, Q9UKT9] | 2.48 | 2.97 | 2.48 | 2.67 |
| FACPICGAAFTQKGNLLRHIKL [46F_47A_49P_50I_52G_53A_54A_55F_67L_, Q9UKT9] | 3.73 | 2.93 | 1.69 | 1.69 |
| FCCPICGAAFTQKGNLLRHIKL [46F_47C_49P_50I_52G_53A_54A_55F_67L_, Q9UKT9] | 3.34 | 2.84 | 2.48 | 2.21 |
| FLCPICGAAFTQKGNLLRHIKL [46F_47L_49P_50I_52G_53A_54A_55F_67L_, Q9UKT9] | 1.31 | 0.494 | 1.82 | 1.59 |
| FMCPICGAAFTQKGNLLRHIKL [46F_47M_49P_50I_52G_53A_54A_55F_67L_, Q9UKT9] | 2.31 | 2.47 | 2.94 | 2.32 |
| FDCPICGAAFTQKGNLLRHIKL [46F_47D_49P_50I_52G_53A_54A_55F_67L_, Q9UKT9] | 2.39 | 0.645 | 1.79 | 2.2 |
| FICNVCGAIFTQKGNLLRHIKL [46F_47I_49N_50V_52G_53A_54I_55F_67L_, Q9UKT9] | -2.95 | -2.03 | 0.29 | -1.36 |
| FVCNQCGRVFTQKGNLLRHIKL [46F_47V_49N_50Q_52G_53R_54V_55F_67L_, Q9UKT9] | -2.6 | -2.87 | -2.56 | -2.9 |
| FLCDVCGAGFTQKGNLLRHIKL [46F_47L_49D_50V_52G_53A_54G_55F_67L_, Q9UKT9] | -0.0363 | -1.56 | -0.558 | -1.42 |
| FMCDICGAQFTQKGNLLRHIKL [46F_47M_49D_50I_52G_53A_54Q_55F_67L_, Q9UKT9] | -1.1 | -0.152 | 2.21 | -0.153 |
